Measurements published in PubChem BioAssay AID1159580 (chemical genetic matrix, 2015).
Where “and” joins values, the source holds several entries; their conditions need not be identical. Identical values can stand only once. In all, about 5,500 compounds went through this assay and about 2,000 (36%) were called active. Inconclusive results (about 18%) are left out. Rule as the data show it: active = normalized growth mostly below about 0.91 (no sharp cut-off); inconclusive = no clear call, values can overlap the other calls; inactive = mostly above about 0.92. The list shows a part of the results.

Experiment: chemical genetic growth profiling, strain panel (AID 1159580);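 also: tested at 20 µM; growth read once vehicle control cultures reached saturation at 30 °C; 1 = growth at the plate median or of vehicle wells; lower values mean less growth of the strain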
Conditions: growth OD
[1] = S. cerevisiae deletion strains, locus YAL013W, strain DEP1, active compounds read low
[2] = S. cerevisiae deletion strains, locus YHR030C, strain SLT2, active compounds read low
[3] = S. cerevisiae deletion strains, locus YHR079C, strain IRE1, active compounds read low
[4] = S. cerevisiae deletion strains, locus YJL095W, strain BCK1, active compounds read low
[5] = S. cerevisiae deletion strains, locus YJR066W, strain TOR1, active compounds read low
[6] = S. cerevisiae deletion strains, locus YLR113W, strain HOG1, active compounds read low
[7] = S. cerevisiae deletion strains, locus YNL183C, strain NPR1, active compounds read low
[8] = S. cerevisiae deletion strains, locus YOR231W, strain MKK1, active compounds read low
[9] = S. cerevisiae deletion strains, locus YPL256C, strain CLN2, active compounds read low

Measured: normalized growth

CCN(CC)C(=O)c1ccc(O)c(OC)c1
inactive: [1] 1.01 | S. cerevisiae deletion strains, locus YAL040C, strain CLN3, active compounds read low 1.05 | S. cerevisiae deletion strains, locus YCL061C, strain MRC1 (second series), active compounds read low 1 | S. cerevisiae deletion strains, locus YDR363W, strain ESC2, active compounds read low 1.01 | S. cerevisiae deletion strains, locus YER002W, strain NOP16, active compounds read low 1.03 | [2] 0.964 | [3] 0.997 | [4] 1 | [5] 0.957 | [6] 0.99 | S. cerevisiae deletion strains, locus YNL175C, strain NOP13, active compounds read low 1.01 | [7] 0.938 | S. cerevisiae deletion strains, locus YNL197C, strain WHI3, active compounds read low 0.999 | S. cerevisiae deletion strains, locus YNL224C, strain SQS1, active compounds read low 1.01 | S. cerevisiae deletion strains, locus YNL322C, strain KRE1, active compounds read low 1.03 | S. cerevisiae deletion strains, locus YOR083W, strain WHI5 (second series), active compounds read low 1.01 | [8] 0.985 | [9] 0.975

COc1ccc(C(=O)O)c(O)c1OC
inactive: [1] 1.05 | S. cerevisiae deletion strains, locus YBR021W, strain FUR4, active compounds read low 1.03 | S. cerevisiae deletion strains, locus YBR229C, strain ROT2, active compounds read low 1.02 | S. cerevisiae deletion strains, locus YCL029C, strain bik1, active compounds read low 0.992 | S. cerevisiae deletion strains, locus YDL035C, strain GPR1, active compounds read low 1.04 | S. cerevisiae deletion strains, locus YDL074C, strain BRE1, active compounds read low 1.04 | S. cerevisiae deletion strains, locus YDL101C, strain DUN1, active compounds read low 1.01 | S. cerevisiae deletion strains, locus YDL134C, strain PPH21, active compounds read low 1.02 | S. cerevisiae deletion strains, locus YDL185W, strain tfp1, active compounds read low 0.999 | S. cerevisiae deletion strains, locus YDL192W, strain arf1, active compounds read low 0.984 | S. cerevisiae deletion strains, locus YDR101C, strain arx1, active compounds read low 0.985 | S. cerevisiae deletion strains, locus YDR150W, strain NUM1, active compounds read low 1.01 | S. cerevisiae deletion strains, locus YDR162C, strain NBP2, active compounds read low 1.03 | S. cerevisiae deletion strains, locus YDR318W, strain mcm21, active compounds read low 0.988 | S. cerevisiae deletion strains, locus YDR388W, active compounds read low 0.988 | S. cerevisiae deletion strains, locus YDR502C, strain sam2, active compounds read low 0.994 | S. cerevisiae deletion strains, locus YEL061C, strain CIN8, active compounds read low 1.01 | S. cerevisiae deletion strains, locus YER110C, active compounds read low 0.987 | S. cerevisiae deletion strains, locus YER155C, strain BEM2, active compounds read low 1.01 | S. cerevisiae deletion strains, locus YER167W, strain BCK2, active compounds read low 1.02 | S. cerevisiae deletion strains, locus YGL078C, strain dbp3, active compounds read low 0.999 | S. cerevisiae deletion strains, locus YGL086W, strain mad1, active compounds read low 0.994 | S. cerevisiae deletion strains, locus YGL248W, strain PDE1, active compounds read low 1.02 | S. cerevisiae deletion strains, locus YGR078C, strain PAC10, active compounds read low 1.04 | S. cerevisiae deletion strains, locus YGR135W, strain pre9, active compounds read low 1 | S. cerevisiae deletion strains, locus YGR252W, strain gcn5, active compounds read low 1.06 | [2] 1.01 and 1 | S. cerevisiae deletion strains, locus YHR079C, strain IRE1 (second series), active compounds read low 0.986 | [3] 0.996 | S. cerevisiae deletion strains, locus YHR094C, strain hxt1, active compounds read low 0.987 | S. cerevisiae deletion strains, locus YHR129C, strain ARP1, active compounds read low 1.01 | S. cerevisiae deletion strains, locus YHR200W, strain rpn10, active compounds read low 0.997 | S. cerevisiae deletion strains, locus YIL066C, strain RNR3, active compounds read low 1.03 | S. cerevisiae deletion strains, locus YIL073C, strain SPO22, active compounds read low 1.02 | S. cerevisiae deletion strains, locus YIL125W, strain kgd1, active compounds read low 0.988 | S. cerevisiae deletion strains, locus YIR030C, strain dcg1, active compounds read low 0.996 | [4] 1.04 and 1.01 | S. cerevisiae deletion strains, locus YJL134W, strain LCB3, active compounds read low 1.01 | S. cerevisiae deletion strains, locus YJL168C, strain set2, active compounds read low 0.997 | S. cerevisiae deletion strains, locus YJL187C, strain SWE1 (second series), active compounds read low 1.01 | S. cerevisiae deletion strains, locus YJR043C, strain POL32, active compounds read low 1.05 | [5] 0.938 | S. cerevisiae deletion strains, locus YKL009W, strain mrt4, active compounds read low 1.01 | S. cerevisiae deletion strains, locus YKL068W, active compounds read low 0.989 | S. cerevisiae deletion strains, locus YKL085W, strain MDH1 (second series), active compounds read low 0.996 | S. cerevisiae deletion strains, locus YKL085W, strain MDH1, active compounds read low 0.996 | S. cerevisiae deletion strains, locus YKL190W, strain CNB1, active compounds read low 1.01 | S. cerevisiae deletion strains, locus YKR001C, strain vps1, active compounds read low 0.97 | S. cerevisiae deletion strains, locus YLR039C, strain RIC1, active compounds read low 1.09 | S. cerevisiae deletion strains, locus YLR058C, strain SHM2, active compounds read low 1.01 | S. cerevisiae deletion strains, locus YLR102C, strain apc9, active compounds read low 0.996 | [6] 1 | S. cerevisiae deletion strains, locus YLR262C, strain YPT6, active compounds read low 1.12 | S. cerevisiae deletion strains, locus YLR268W, strain sec22, active compounds read low 0.996 | S. cerevisiae deletion strains, locus YLR330W, strain CHS5, active compounds read low 1.01 | S. cerevisiae deletion strains, locus YLR342W, strain FKS1 (second series), active compounds read low 1.01 | S. cerevisiae deletion strains, locus YLR371W, strain rom2, active compounds read low 0.981 | S. cerevisiae deletion strains, locus YLR418C, strain cdc73, active compounds read low 1.04 | S. cerevisiae deletion strains, locus YML016C, strain PPZ1, active compounds read low 1.01 | S. cerevisiae deletion strains, locus YML032C, strain rad52, active compounds read low 1 | S. cerevisiae deletion strains, locus YML124C, strain tub3, active compounds read low 0.997 | S. cerevisiae deletion strains, locus YMR078C, strain ctf18, active compounds read low 0.998 | S. cerevisiae deletion strains, locus YMR223W, strain ubp8, active compounds read low 0.996 | S. cerevisiae deletion strains, locus YMR307W, strain GAS1, active compounds read low 1.22 | S. cerevisiae deletion strains, locus YNL067W, strain RPL9B, active compounds read low 1.02 | S. cerevisiae deletion strains, locus YNL128W, strain TEP1, active compounds read low 1.01 | S. cerevisiae deletion strains, locus YNL153C, strain GIM3, active compounds read low 1.01 | [7] 0.938 | S. cerevisiae deletion strains, locus YNL233W, strain BNI4, active compounds read low 1.02 | S. cerevisiae deletion strains, locus YNL250W, strain rad50, active compounds read low 0.991 | S. cerevisiae deletion strains, locus YNL271C, strain bni1, active compounds read low 0.995 | S. cerevisiae deletion strains, locus YNL298W, strain CLA4, active compounds read low 1.01 | S. cerevisiae deletion strains, locus YNL307C, strain MCK1, active compounds read low 0.988 | S. cerevisiae deletion strains, locus YNR052C, strain pop2, active compounds read low 0.981 | S. cerevisiae deletion strains, locus YOL012C, strain htz1 0.918 | S. cerevisiae deletion strains, locus YOL147C, strain pex11, active compounds read low 0.988 | S. cerevisiae deletion strains, locus YOR061W, strain CKA2, active compounds read low 1.01 | S. cerevisiae deletion strains, locus YOR069W, strain VPS5, active compounds read low 1.01 | S. cerevisiae deletion strains, locus YOR136W, strain idh2, active compounds read low 0.991 | S. cerevisiae deletion strains, locus YOR144C, strain elg1, active compounds read low 0.991 | S. cerevisiae deletion strains, locus YOR184W, strain ser1, active compounds read low 0.998 | [8] 1 | S. cerevisiae deletion strains, locus YOR316C, strain cot1, active compounds read low 0.992 | [9] 1.02 | S. cerevisiae deletion strains, locus YPR119W, strain clb2, active compounds read low 0.993 | S. cerevisiae deletion strains, locus YPR141C, strain kar3, active compounds read low 0.989 | S. cerevisiae deletion strains, locus YPR163C, strain tif3, active compounds read low 0.984 | S. cerevisiae deletion strains, locus YPR167C, strain met16, active compounds read low 0.99 | S. cerevisiae deletion strains, strain wtn01, active compounds read low 0.983 | S. cerevisiae strains, strain wild type, active compounds read low 1.01
